Assay results published in PubChem BioAssay (Tox21).
Records with an inconclusive call do not appear. Active and inactive are the calls of the source. Unless noted, calls come from the whole dose curve; as a rule, active = well fitted curve in the direction sought with a large enough effect in the repeat runs; inconclusive = weak or mixed curves; inactive = no such curve, though single readings can be large; an effect the other way counts as inactive or inconclusive.

Tests used:
[1] = qHTS assay to identify small molecule agonists of the RXR signaling pathway - cell viability counter screen (AID 1159529); note: series mostly up to about 77 µM; nearly all actives have a fitted effect of over 50% in size
How it was run: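 Compounds dissolved in DMSO were pinned onto HEK 293T cells carrying a beta-lactamase reporter under RXR-alpha control and incubated 16 hr. Cytotoxicity was then quantified by CellTiter-Glo luminescence.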

[2] = qHTS assay to identify small molecule antagonists of the retinoid acid receptor (RAR) signaling pathway - cell viability counter screen (AID 1159551); note: nearly all actives have a fitted effect of over 35% in size
How it was run: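 C3RL4 cells were seeded overnight at 37 C, then treated with compounds plus 1 uM (final) retinol for 6 h at 37 C. Viability was read as ATP by CellTiter-Glo luminescence after 30 min at room temperature.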

[3] = qHTS assay to identify small molecule antagonists of the retinoic acid receptor (RAR) signaling pathway (AID 1159552; note: nearly all actives have a fitted effect of over 50% in size; note: potency is the fitted concentration of half-maximal effect)
How it was run: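 Test chemicals and DMSO controls were pin-transferred onto C3RL4 cells a day after seeding; retinol (1 uM final) followed at once. Luminescent reporter output was quantified after 6 hr of co-incubation and 30 min with detection reagent.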

[4] = qHTS assay to identify small molecule antagonists of the estrogen related receptor (ERR) signaling pathway from Tox21 library - cell viability counter screen (AID 1224834); note: nearly all actives have a fitted effect of over 30% in size; note: potency is the fitted concentration of half-maximal effect
How it was run: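 ERR reporter cells were plated 6 h before compound addition, then exposed to test compounds in DMSO for 17.5 h at 37 C. Viability was read as CellTiter-Fluor fluorescence after a 30-minute incubation at 37 C.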

[5] = biological target: Luciferin 4-monooxygenase (Photinus pyralis) (UniProt P08659); assay: qHTS assay to identify small molecule inhibitors of firefly luciferase (AID 1224835); note: nearly all actives have a fitted effect of over 25% in size; note: potency is the fitted concentration of half-maximal effect; for activity change, negative = inhibition: series mostly up to about 120 µM
Luciferin 4-monooxygenase (Photinus pyralis), sequence (P08659 whole entry, looked up): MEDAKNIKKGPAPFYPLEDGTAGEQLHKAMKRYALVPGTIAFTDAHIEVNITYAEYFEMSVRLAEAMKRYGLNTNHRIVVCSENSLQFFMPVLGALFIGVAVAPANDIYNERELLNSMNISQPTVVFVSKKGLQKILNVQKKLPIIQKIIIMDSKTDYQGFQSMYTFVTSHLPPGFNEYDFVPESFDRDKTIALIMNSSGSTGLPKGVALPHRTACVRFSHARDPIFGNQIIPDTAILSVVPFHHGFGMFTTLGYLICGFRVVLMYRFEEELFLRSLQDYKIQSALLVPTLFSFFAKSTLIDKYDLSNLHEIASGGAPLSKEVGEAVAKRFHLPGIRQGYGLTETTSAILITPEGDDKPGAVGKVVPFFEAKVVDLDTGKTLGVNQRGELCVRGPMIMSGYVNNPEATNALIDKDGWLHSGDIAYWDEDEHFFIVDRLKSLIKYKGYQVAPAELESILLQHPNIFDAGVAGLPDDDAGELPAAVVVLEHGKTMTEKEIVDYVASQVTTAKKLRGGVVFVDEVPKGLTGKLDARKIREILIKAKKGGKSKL
How it was run: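 Biochemical qHTS: compounds run as interplate titrations against purified firefly enzyme, with D-luciferin and ATP each at its KM concentration. Light output recorded by CCD imaging.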

[6] = qHTS assay to identify small molecule agonists of the constitutive androstane receptor (CAR) signaling pathway - cell viability counter screen (AID 1224836); note: series mostly up to about 92 µM; nearly all actives have a fitted effect of over 45% in size
How it was run: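 23 h treatment, 37 C, 5% CO2. Cell line: HepG2 stably expressing hCAR with a CYP2B6-2.2kb construct. Co-treatment: PK11195, 0.75 uM final. Read-out: CellTiter-Fluor fluorescence intensity.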

[7] = qHTS assay to identify small molecule antagonists of the constitutive androstane receptor (CAR) signaling pathway - cell viability counter screen (AID 1224837); note: series mostly up to about 92 µM; nearly all actives have a fitted effect of over 45% in size
How it was run: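 HepG2 cells stably expressing hCAR and a CYP2B6-2.2kb reporter were plated and pre-incubated 4 hr at 37 C/5% CO2, then given compounds at 15 concentrations plus 50 nM CITCO (final). After 23 hr, viability was read by CellTiter-Fluor fluorescence.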

[8] = qHTS assay to identify small molecule antagonists of the estrogen related receptor signaling pathway with the pleiotropic PPARgamma coactivator (PGC) from Tox21 10K library (AID 1224841; call rule not given here; note: series mostly up to about 92 µM; actives are mostly falling curves and most rising ones were filed inactive; nearly all actives have a fitted effect of over 50% in size)
How it was run: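 PGC/ERR reporter cells were seeded at 2,000 cells/well and held 6 hours at 37 C/5% CO2 before pin-tool addition of compounds in DMSO. After 18 hours at 37 C, One-Glo was added and luminescence read after 30 minutes at room temperature.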

[9] = qHTS assay to identify small molecule agonists of the estrogen related receptor signaling pathway with the pleiotropic PPARgamma coactivator (PGC) from Tox21 10K library (AID 1224842); note: nearly all actives have a fitted effect of over 15% in size
How it was run: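 PGC/ERR reporter cell line, 2,000 cells per well, incubated 6 h at 37 C before 23 nL compound in DMSO was added. After 18 h at 37 C, One-Glo luminescence read following 30 min at room temperature.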

[10] = qHTS assay to identify small molecule agonists of the retinoic acid receptor (RAR) signaling pathway (AID 1159553); note: potency is the fitted concentration of half-maximal effect
How it was run: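 C3RL4 cells carrying a RARE luciferase reporter were plated overnight at 37 C, then exposed to compounds in DMSO for 6 hr at 37 C and 5% CO2. Luminescence was read 30 min after luciferase reagent addition at room temperature.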

[11] = qHTS assay to identify small molecule antagonists of the estrogen related receptor signaling pathway with the pleiotropic PPARgamma coactivator (PGC) from Tox21 10K library - cell viability counter screen (AID 1224840; active = well fitted cell-killing curve with a large enough effect in the repeat runs, not every such curve was filed as active; note: nearly all actives have a fitted effect of over 40% in size)
How it was run: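 PGC/ERR cells were seeded at 2,000 cells/well and left 6 hours at 37 C/5% CO2 before pin-tool addition of compounds in DMSO. After 17.5 hours at 37 C, CellTiter-Fluor was added and fluorescence read 30 minutes later.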

[12] = biological target: Thyrotropin receptor (Homo sapiens) (UniProt P16473); assay: qHTS assay to identify small molecule agonists of the thyroid stimulating hormone receptor (TSHR) signaling pathway (AID 1224843; calls by dose curve; note: nearly all actives have a fitted effect of over 45% in size; note: potency is the fitted concentration of half-maximal effect)
Thyrotropin receptor (Homo sapiens), sequence (P16473 whole entry, looked up): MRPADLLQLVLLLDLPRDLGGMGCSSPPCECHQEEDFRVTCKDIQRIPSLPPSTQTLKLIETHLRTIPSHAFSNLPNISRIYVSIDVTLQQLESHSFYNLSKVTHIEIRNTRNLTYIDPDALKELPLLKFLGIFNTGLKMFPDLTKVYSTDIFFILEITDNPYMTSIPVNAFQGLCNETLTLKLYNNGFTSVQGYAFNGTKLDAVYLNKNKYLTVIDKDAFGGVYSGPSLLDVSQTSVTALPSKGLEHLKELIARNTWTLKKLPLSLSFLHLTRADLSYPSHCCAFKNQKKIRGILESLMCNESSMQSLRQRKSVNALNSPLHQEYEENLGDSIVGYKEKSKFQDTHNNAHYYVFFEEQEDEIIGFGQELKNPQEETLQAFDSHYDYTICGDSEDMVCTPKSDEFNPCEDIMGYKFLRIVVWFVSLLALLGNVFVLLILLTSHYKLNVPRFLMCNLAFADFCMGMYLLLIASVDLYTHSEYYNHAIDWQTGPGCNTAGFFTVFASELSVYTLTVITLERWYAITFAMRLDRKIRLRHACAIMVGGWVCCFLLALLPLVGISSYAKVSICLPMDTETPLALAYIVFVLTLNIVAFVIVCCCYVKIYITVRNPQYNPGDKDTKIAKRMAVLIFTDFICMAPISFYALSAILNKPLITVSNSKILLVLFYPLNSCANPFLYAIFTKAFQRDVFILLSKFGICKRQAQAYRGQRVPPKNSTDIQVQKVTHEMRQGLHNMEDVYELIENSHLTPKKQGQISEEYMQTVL
How it was run: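 Steps: seed 800 TSHR-HEK293 cells per well; add test compound and hold 30 min at ambient temperature; dispense cAMP-d2 then anti-cAMP cryptate; incubate 1 h at ambient; measure fluorescence intensity.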

[13] = biological target: Nuclear receptor subfamily 1 group I member 3 (Homo sapiens) (UniProt Q14994); assay: qHTS assay to identify small molecule antagonists of the constitutive androstane receptor (CAR) signaling pathway (AID 1224838); note: nearly all actives have a fitted effect of over 40% in size
Nuclear receptor subfamily 1 group I member 3 (Homo sapiens), sequence (Q14994 whole entry, looked up): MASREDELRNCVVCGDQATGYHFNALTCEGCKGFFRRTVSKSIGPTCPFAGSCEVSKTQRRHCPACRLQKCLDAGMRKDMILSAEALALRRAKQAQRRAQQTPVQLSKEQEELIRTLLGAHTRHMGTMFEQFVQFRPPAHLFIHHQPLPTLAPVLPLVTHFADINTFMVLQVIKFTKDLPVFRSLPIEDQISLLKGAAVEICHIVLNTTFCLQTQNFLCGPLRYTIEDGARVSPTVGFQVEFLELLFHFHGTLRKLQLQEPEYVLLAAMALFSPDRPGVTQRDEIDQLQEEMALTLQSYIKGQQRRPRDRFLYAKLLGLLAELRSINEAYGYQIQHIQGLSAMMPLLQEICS
How it was run: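 HepG2 cells stably co-transfected with hCAR and a CYP2B6-2.2kb luciferase reporter were seeded 4 h before compound addition at 15 concentrations. Cells were stimulated with 50 nM CITCO (final) for 24 h at 37 C; luciferase luminescence was then read.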

[14] = biological target: Nuclear receptor subfamily 1 group I member 3 (Homo sapiens) (UniProt Q14994); assay: qHTS assay to identify small molecule agonists of the constitutive androstane receptor (CAR) signaling pathway (AID 1224839);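 note: HepG2 cells stably carrying human CAR and a CYP2B6 luciferase reporter; series mostly up to about 92 µM; nearly all actives have a fitted effect of over 15% in size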
How it was run: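 Compounds tested at 15 concentrations on HepG2 cells stably harbouring hCAR and CYP2B6-2.2kb reporter constructs, co-treated with PK11195 (0.75 uM final), 24 h at 37 C; luminescent reporter signal quantified.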
% is set by controls: 0 for no effect and ±100 for the full control effect.

C=CCc1ccccc1O
inactive: Potency [1] | Potency [2] | Potency [3] | Potency [4] | Potency [5] | Potency [6] | Potency [7] | Potency [8] | Potency [9]

O=C(NCNC(=O)NC1C(=O)NC(=O)N1CO)NC1C(=O)NC(=O)N1CO (stereo unspecified)
inactive: Potency [1] | Potency [2] | Potency [3] | Potency [10] | Potency [4] | Potency [11] | Potency [8] | Potency [9] | Potency [12]

COc1ccc(C(=O)c2c(C)n(CCN3CCOCC3)c3ccccc23)cc1
inactive: Potency [1] | Potency [2] | Potency [3] | Potency [10] | Potency [5] | Potency [6] | Potency [7] | Potency [11] | Potency [8] | Potency [9]

C#C[C@]1(O)CC[C@H]2[C@@H]3CCC4=CC(=O)CCC4=C3C=C[C@@]21CC
inactive: Potency [1] | Potency [2] | Potency [6] | Potency [7] | Potency [13] | Potency [11]
active: Potency [3] 9.44 µM | Potency [4] 21.1 µM

O=C=NC1CCCCC1
inactive: Potency [1] | Potency [2] | Potency [4] | Potency [5] | Potency [6] | Potency [7] | Potency [13] | Potency [11] | Potency [8] | Potency [9] | Potency [12]
active: Potency [10] 1.94 µM

CC(C)(C)NCC(O)c1cc(Cl)c(N)c(C(F)(F)F)c1 (stereo unspecified)
inactive: Potency [1] | Potency [2] | Potency [3] | Potency [5] | Potency [11] | Potency [8] | Potency [9]
active: Potency [12] 0.0021 µM

ClCc1ccccc1Cl
inactive: Potency [1] | Potency [2] | Potency [3] | Potency [4] | Potency [5] | Potency [6] | Potency [7] | Potency [13] | Potency [11] | Potency [8] | Potency [9] | Potency [12]

NNCCO
inactive: Potency [1] | Potency [2] | Potency [3] | Potency [4] | Potency [5] | Potency [6] | Potency [7] | Potency [11] | Potency [8] | Potency [9] | Potency [12]

Nc1c(Br)cc(Br)c2c1C(=O)c1ccccc1C2=O
inactive: activity change, negative = cytotoxicity [1] 4.15% [at 15.8 µM] | activity change, negative = cytotoxicity [2] 0.857% [at 19 µM] | activity, negative = inhibition [3] 12.6% [at 19 µM] | viability change, negative = cytotoxic [4] -5.59% [at 19 µM] | activity change, negative = inhibition [5] -3.13% [at 23.6 µM] | viability change, negative = cytotoxic [6] -15% [at 19 µM] | activity change, negative = cytotoxicity [7] -15.6% [at 19 µM] | activity, negative = inhibition [13] 102% [at 19 µM] | activation [14] 7.31% [at 19 µM] | viability change, negative = cytotoxic [11] -14.9% [at 19 µM] | activity, negative = inhibition [8] 5.52% [at 19 µM] | activation [9] 0.394% [at 19 µM] | activation [12] -6.18% [at 19 µM]

c1ccc2c(c1)sc1ccccc12
active: Potency [5] 31.7 µM
inactive: Potency [1] | Potency [2] | Potency [10] | Potency [4] | Potency [6] | Potency [7] | Potency [13] | Potency [14] | Potency [11] | Potency [8] | Potency [9] | Potency [12]

CCc1ccccc1N
inactive: Potency [1] | Potency [2] | Potency [3] | Potency [4] | Potency [5] | Potency [6] | Potency [7] | Potency [13] | Potency [14] | Potency [11] | Potency [12]
